Some test systems named below: NCI-H23 lung; NCI-H226 lung; NCI-H322M lung; HOP-62 NSCLC; NCI-H460 lung; HOP-92 NSCLC; NCI-H522 lung; A549/ATCC NSCLC; 786-0 renal; COLO 205 colon.
Holding throughout (test): NCI-60 one-dose screen, 48 h (100 = growth as untreated, 0 = no growth, -100 = all killed)
Conditions in all cases: 10 µM unless noted

This is part of a sample that, as a whole, favours compounds with a hit. Of some 83,000 tested, about 20% had one in any assay.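 Note: values are percent growth. 100 is the growth of untreated cells, values between 100 and 0 indicate rising inhibition; between -100 and 0 indicates cell death.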 A number with no mark means an inactive call. Active and inactive are the calls of the source. The calls were made as follows: active = growth percent below 10; inactive = the rest.

15 compounds from PubChem BioAssay (NCI) can be followed below.

Take `Cn1cnc2c(N3CCN(C(=O)OCc4ccc5c(Cl)cc(Cl)c(O)c5n4)CC3)nc(Cl)nc21`: the growth with NCI-H23 lung was 86.4%; in the test on NCI-H226 lung it was 72.9%; in the test on NCI-H322M lung, 70.2%; with HOP-62 NSCLC, 53.7%; with NCI-H460 lung, 27.6%; in the test with HOP-92 NSCLC, 70.7%. Moreover, the growth was 80.3% with NCI-H522 lung, 51.2% with A549/ATCC NSCLC and 92.1% in the test on 786-0 renal.
On to `C=C1CCC2C3(C)COC(c4ccc(N(C)C)cc4)OC3CCC2(C)C1C/C=C1/C(=O)OCC1O` (stereo not given), for which the growth was 66.4% in the test with NCI-H23 lung; 109% with NCI-H226 lung; 83.1% in the test with NCI-H322M lung; 108% with HOP-62 NSCLC; 74.2% in the test on NCI-H460 lung; 68.9% with HOP-92 NSCLC. The growth with NCI-H522 lung is 74.2%; in the test on A549/ATCC NSCLC, 52%; in the test with 786-0 renal, 96%.
Turning to `Cc1ccc(S(=O)(=O)c2nc(-c3ccccc3)oc2S(C)(=O)=O)cc1`, the growth in the test with NCI-H23 lung is 76.3%; with NCI-H226 lung, 90.5%; in the test on NCI-H322M lung it was 106%; with HOP-62 NSCLC, 80.7%; in the test on NCI-H460 lung it was 80%; in the test on HOP-92 NSCLC, -27.4% (active). The values for the growth in the test with NCI-H522 lung, in the test on A549/ATCC NSCLC and with 786-0 renal were -84.4% (active), 85.6% and -16.5% (active), respectively.
As for `CC(C)CSc1nc(NN)c(C#N)c(-c2ccc(F)cc2)n1`, the growth is 70.4% with NCI-H23 lung; 80.3% in the test with NCI-H226 lung; 74.9% with NCI-H322M lung; 47.3% in the test with HOP-62 NSCLC; 52.1% in the test on NCI-H460 lung; 105% in the test on HOP-92 NSCLC. Moreover, the growth with NCI-H522 lung is 63.2%; with A549/ATCC NSCLC, 77.1%; with 786-0 renal, 85.9%.
`O=[N+]([O-])c1ccc(/C=C/C2(CCl)OCCO2)cc1`: the growth in the test on NCI-H23 lung is 90.9%; with NCI-H226 lung, 101%; with NCI-H322M lung, 152%; with HOP-62 NSCLC it was 116%; with NCI-H460 lung, 117%; in the test with HOP-92 NSCLC, 84.2%. In addition, the growth is -15.3% (active) in the test with NCI-H522 lung, 105% in the test on A549/ATCC NSCLC and 85.6% with 786-0 renal.
Turning to `CN(C[C@H]1Cc2c(cccc2N2CCN(Cc3ccccn3)CC2)CN1)[C@H]1CCCc2cccnc21`, the growth is 62.4% in the test on NCI-H23 lung; 56.9% with NCI-H226 lung; 65.3% in the test with NCI-H322M lung; 39.1% in the test on HOP-62 NSCLC; 28.1% in the test on NCI-H460 lung; 73.2% in the test with HOP-92 NSCLC. Also, the growth was 95.5% with NCI-H522 lung, 40.3% in the test on A549/ATCC NSCLC and 68.5% in the test on 786-0 renal.
For the compound `O=C(c1ccccc1)c1c(/C=C/c2ccccc2)c2ccccc2[nH]c1=O`, the growth in the test on NCI-H23 lung is 94.2%; in the test with NCI-H226 lung, 89.9%; with NCI-H322M lung, 82.8%; in the test with HOP-62 NSCLC, 87.1%; in the test on NCI-H460 lung it was 114%; in the test on HOP-92 NSCLC, 73%. The growth with NCI-H522 lung is 83.4%; in the test with A549/ATCC NSCLC, 93.5%; in the test with 786-0 renal it was 92.2%.
On to `COc1ccc2c(c1)cn1c3ccc(OC)cc3[nH]c(=O)c21`, for which the growth in the test with NCI-H23 lung was 33.3%; in the test with NCI-H226 lung, 5.93% (active); in the test on NCI-H322M lung, -45.3% (active); in the test on HOP-62 NSCLC, 5.85% (active); in the test with NCI-H460 lung it was -51% (active); with HOP-92 NSCLC, 28.4%. Also, the growth in the test on NCI-H522 lung was -44.9% (active); in the test with A549/ATCC NSCLC, -57% (active); in the test with 786-0 renal it was -88.3% (active).
Regarding `CCN(CC)CCOC(=O)C(c1ccccc1)(c1ccccc1)C(C)C`, the growth in the test on NCI-H23 lung is 90.2%; in the test with NCI-H226 lung, 92.9%; with NCI-H322M lung, 82.3%; with HOP-62 NSCLC, 83.2%; in the test on NCI-H460 lung, 92%; with HOP-92 NSCLC, 77.7%. Also, the growth in the test on NCI-H522 lung was 86.6%; in the test with A549/ATCC NSCLC, 80%.
For `O=C(c1ccccc1)C1OC1c1ccc([N+](=O)[O-])cc1` (stereo not given), the growth with NCI-H23 lung was 48.1%; in the test on NCI-H226 lung, 67.7%; in the test with NCI-H322M lung, 106%; with HOP-62 NSCLC, 86.4%; in the test on NCI-H460 lung it was 84%; with HOP-92 NSCLC it was 61.5%. Moreover, the growth in the test with NCI-H522 lung is 31.4%; in the test on A549/ATCC NSCLC, 85.6%; in the test with 786-0 renal, 83.3%.
Take `Nc1cc2c([nH]c[n+]2CC#CCCl)c(SCC#CCCl)n1`: the growth was -72.2% (active) with NCI-H23 lung; -42.5% (active) in the test with NCI-H226 lung; -66.6% (active) in the test with NCI-H322M lung; -62.8% (active) with HOP-62 NSCLC; -7.39% (active) with NCI-H460 lung; -39.7% (active) in the test on HOP-92 NSCLC. For the same compound, the results for the growth in the test on NCI-H522 lung, in the test on A549/ATCC NSCLC and in the test on 786-0 renal were -90.7% (active), -7.51% (active) and -86.5% (active), respectively.
In the case of `CCOc1cc2c(Cl)ncnc2c(OCC)c1OCC`, the growth with NCI-H23 lung was 79.6%; in the test with NCI-H226 lung, 91.6%; in the test on NCI-H322M lung, 65.4%; with HOP-62 NSCLC it was 90.9%; in the test with NCI-H460 lung, 99%; in the test on HOP-92 NSCLC it was 86.9%. In addition, the growth in the test on NCI-H522 lung is 58.8%; in the test with A549/ATCC NSCLC, 95.6%; in the test with 786-0 renal, 105%.
`COc1ccc(/C=N\NC(=O)CN2CCN(c3cc4c(cc3F)c(=O)c(C(=O)N/N=C/c3ccc(OC)c(OC)c3)cn4C3CC3)CC2)cc1OC`: the growth in the test on NCI-H23 lung was -32% (active); with NCI-H226 lung, 52.1%; in the test on NCI-H322M lung, 11.1%; in the test with HOP-62 NSCLC, 9.47% (active); in the test on NCI-H460 lung, 3.65% (active); in the test with HOP-92 NSCLC, -2.77% (active). Moreover, the growth in the test on NCI-H522 lung is 7.49% (active); with A549/ATCC NSCLC it was 48.6%; with 786-0 renal it was 45.4%; in the test on COLO 205 colon, 7.74% (active).
In the case of `C=C1CCC2C3(C)COC(c4c(OC)cccc4OC)OC3CCC2(C)C1C/C=C1/C(=O)OCC1O` (stereo not given), the growth in the test with NCI-H23 lung was 80%; in the test on NCI-H226 lung, 80.2%; in the test on NCI-H322M lung, 70.3%; with HOP-62 NSCLC, 104%; in the test on NCI-H460 lung it was 89%; with HOP-92 NSCLC, 46.7%. Further, the growth in the test with NCI-H522 lung was 24.6%; in the test on A549/ATCC NSCLC it was 47.9%; in the test on 786-0 renal, 90.3%.
On to `Cc1ccc(S(=O)(=O)n2cc(C(=O)C(=O)Nc3ccncc3)c3ccccc32)cc1`, for which the growth in the test on NCI-H23 lung is 36.4%; with NCI-H226 lung it was 64.2%; in the test with NCI-H322M lung it was 94.7%; in the test with HOP-62 NSCLC, 33.4%; in the test on NCI-H460 lung, 80.4%; with HOP-92 NSCLC, 38.5%. Further, the growth with NCI-H522 lung was 1.71% (active); with A549/ATCC NSCLC, 73.5%; in the test with 786-0 renal, 29.5%.
